# Results published in PubChem BioAssay (NCATS).
# Where “and” joins values, the source holds several entries; their conditions need not be identical. Identical values can stand only once. Results filed as inconclusive are left out. Entries that show only a call come without a potency. Calls of active or inactive are those of the source. Unless noted, calls follow the shape of the dose curve; as a rule, active = well fitted curve in the direction sought with a large enough effect; inconclusive = small, poorly fitted or top-dose-only effect, or another doubt; inactive = no such curve, though single readings can be large; an effect the other way counts as inactive or inconclusive.
# Tests used:
# CP194 = assay: qHTS profiling for inhibitors of Plasmodium falciparum proliferation (AID 504749); also: nearly all actives have a fitted effect of over 60% in size; also: potency is read from the fitted curve at half-maximal effect; settings: P. falciparum in erythrocytes, SYBR Green DNA, 72 h; series mostly up to 28.7 µM
# How it was run: (§1)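 Readout was DNA-dye fluorescence from lysed cultures, ex 485/em 535 nm. Parasitized red cells had grown 72 h with compound; data scaled between 0.29 uM artemisinin and DMSO wells and corrected using vehicle-only plates.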
# CP203 = assay: as above; settings: P. falciparum in erythrocytes, SYBR Green DNA, 72 h; series mostly up to 28.7 µM
# How it was run: as §1
# CP217 = assay: as above; settings: P. falciparum in erythrocytes, SYBR Green DNA, 72 h; series mostly up to 28.7 µM
# How it was run: as §1
# CP247 = assay: as above; settings: P. falciparum in erythrocytes, SYBR Green DNA, 72 h; series mostly up to 28.7 µM
# How it was run: as §1
# CP256 = assay: as above; settings: P. falciparum in erythrocytes, SYBR Green DNA, 72 h; series mostly up to 28.7 µM
# How it was run: as §1
# CP262 = assay: as above; settings: P. falciparum in erythrocytes, SYBR Green DNA, 72 h; series mostly up to 28.7 µM
# How it was run: as §1
# CP265 = assay: as above; settings: P. falciparum in erythrocytes, SYBR Green DNA, 72 h; series mostly up to 28.7 µM
# How it was run: as §1
# CP297 = assay: as above; settings: P. falciparum in erythrocytes, SYBR Green DNA, 72 h; series mostly up to 28.7 µM
# How it was run: as §1
# CP335 = assay: as above; settings: P. falciparum in erythrocytes, SYBR Green DNA, 72 h; series mostly up to 28.7 µM
# How it was run: as §1
# DFO2036 = assay: as above; settings: P. falciparum in erythrocytes, SYBR Green DNA, 72 h; series mostly up to 28.7 µM
# How it was run: as §1
# DIV30 = assay: as above; settings: P. falciparum in erythrocytes, SYBR Green DNA, 72 h; series mostly up to 28.7 µM
# How it was run: as §1
# N140 = assay: as above; settings: P. falciparum in erythrocytes, SYBR Green DNA, 72 h; series mostly up to 28.7 µM
# How it was run: as §1
# PAD = assay: as above; settings: P. falciparum in erythrocytes, SYBR Green DNA, 72 h; series mostly up to 28.7 µM
# How it was run: as §1
# PC26 = assay: as above; settings: P. falciparum in erythrocytes, SYBR Green DNA, 72 h; series mostly up to 28.7 µM
# How it was run: as §1
# CP266 = assay: as above; settings: P. falciparum in erythrocytes, SYBR Green DNA, 72 h; series mostly up to 28.7 µM
# How it was run: as §1
# HB3 = assay: as above; settings: P. falciparum in erythrocytes, SYBR Green DNA, 72 h; series mostly up to 28.7 µM
# How it was run: as §1
# ICS = assay: as above; settings: P. falciparum in erythrocytes, SYBR Green DNA, 72 h; series mostly up to 28.7 µM
# How it was run: as §1
# [1] = target: Peroxisome proliferator-activated receptor delta (Homo sapiens) (UniProt Q03181); assay: qHTS assay for small molecule agonists of peroxisome proliferator-activated receptor delta signaling (AID 588534; calls by dose curve)
# Sequence of Peroxisome proliferator-activated receptor delta (Homo sapiens) (Q03181 whole entry, looked up): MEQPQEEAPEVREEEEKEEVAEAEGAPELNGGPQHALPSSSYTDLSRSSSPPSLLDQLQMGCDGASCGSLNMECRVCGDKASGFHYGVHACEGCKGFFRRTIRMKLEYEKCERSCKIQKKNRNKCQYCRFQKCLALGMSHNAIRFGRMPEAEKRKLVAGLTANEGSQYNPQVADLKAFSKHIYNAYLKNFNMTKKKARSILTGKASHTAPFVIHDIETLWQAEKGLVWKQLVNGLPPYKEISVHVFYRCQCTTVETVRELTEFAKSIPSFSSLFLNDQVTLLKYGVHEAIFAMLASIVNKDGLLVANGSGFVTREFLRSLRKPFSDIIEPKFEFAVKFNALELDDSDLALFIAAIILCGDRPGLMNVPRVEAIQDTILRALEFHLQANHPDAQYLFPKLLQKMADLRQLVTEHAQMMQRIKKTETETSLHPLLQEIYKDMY
# How it was run: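 Reporter cells were plated and held 5 hrs at 37 C before compounds were added. After 18 hrs at 37 C, CCF4 dye was loaded for 2 hrs at RT and fluorescence measured.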
# [2] = qHTS assay for small molecule antagonists of retinoid X receptor alpha signaling (AID 588546); settings: HEK293T RXRa-UAS-bla, beta-lactamase ratio, antagonist mode; measured here: W530 green channel, cytotoxicity proxy;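 also: cells stimulated with 9-cis-retinoic acid as agonist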
# How it was run: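 Beta-lactamase reporter inhibition, read as CCF4 fluorescence ratio (ex 405, em 460/530 nm) after 2 h at RT. HEK293T UAS-bla cells, 2500/well, were stimulated with 9-cis-RA at 500 or 100 nM final alongside test compound for 18 h at 37 C.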
# [3] = qHTS assay for cell viability of HEK293 cells (AID 743288); settings: ATP luminescence (CellTiter-Glo), 18 h; max response: stronger effect = lower value; also: nearly all actives have a fitted effect of over 50% in size; also: potency is read from the fitted curve at half-maximal effect
# How it was run: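 Environmental chemicals tested in qHTS format against parental HEK293 cells; 18 h treatment, 37 C; read-out ATP luminescence (CellTiter-Glo), 30 min RT development.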
structure (smiles),measurement,setting,value
C=CC[C@]1(O)CCC2C3CCC4=CCCCC4C3CCC21C (stereo partly specified),Potency,CP194,inactive
same,Potency,CP203,inactive
same,Potency,CP217,inactive
same,Potency,CP247,inactive
same,Potency,CP256,inactive
same,Potency,CP262,inactive
same,Potency,CP265,inactive
same,Potency,CP297,inactive
same,Potency,CP335,inactive
same,Potency,DFO2036,inactive
same,Potency,DIV30,inactive
same,Potency,N140,inactive
same,Potency,PAD,inactive
same,Potency,PC26,inactive
C#C[C@]1(O)CC[C@H]2[C@@H]3CCC4=CC(=O)CCC4(C)[C@H]3CCC21C (stereo partly specified),Potency,CP194,inactive
same,Potency,CP203,inactive
same,Potency,CP217,inactive
same,Potency,CP256,inactive
same,Potency,CP262,inactive
same,Potency,CP265,inactive
same,Potency,CP266,inactive
same,Potency,CP335,inactive
same,Potency,DFO2036,inactive
same,Potency,DIV30,inactive
same,Potency,HB3,inactive
same,Potency,ICS,inactive
same,Potency,N140,inactive
same,Potency,PAD,inactive
same,Potency,PC26,inactive
C#CC1(O)C=CC2C3CCC4=CC(=O)CCC4C3CCC21CC (stereo unspecified),Potency,CP217,inactive
same,Potency,CP247,6.31 µM (active)
same,Potency,HB3,10 µM (active)
same,Potency,N140,inactive
same,Potency,PC26,6.75 µM (active)
CCCC(C)C1(CC)C(=O)NC(=S)NC1=O (stereo unspecified),Potency,CP194,inactive
same,Potency,CP203,inactive
same,Potency,CP217,inactive
same,Potency,CP247,inactive
same,Potency,CP256,inactive
same,Potency,CP262,inactive
same,Potency,CP265,inactive
same,Potency,CP266,inactive
same,Potency,CP297,inactive
same,Potency,CP335,inactive
same,Potency,DFO2036,inactive
same,Potency,DIV30,inactive
same,Potency,HB3,inactive
same,Potency,ICS,inactive
same,Potency,N140,inactive
same,Potency,PAD,inactive
same,Potency,PC26,inactive
CCCCN(CC)c1c([N+](=O)[O-])cc(C(F)(F)F)cc1[N+](=O)[O-],outcome,[1],inactive
same,max response,[2],-9.26%
same,max response,[3],-10.2% (inactive)
CN1[C@H]2CC(OC(=O)[C@H](CO)c3ccccc3)C[C@H]1[C@H]1O[C@H]12 (stereo partly specified),outcome,[1],inactive
N#Cc1c(Cl)c(Cl)c(Cl)c(C#N)c1Cl,max response,[2],-33.7%
same,Potency,[3],15.8 µM (active)
CC(C)=O,outcome,[1],inactive
O=C(NC(=O)c1c(F)cccc1F)Nc1ccc(Cl)cc1,outcome,[1],inactive
same,max response,[2],-10.4%
same,max response,[3],-0.376% (inactive)
CSc1nc(NC(C)C)nc(NC(C)C)n1,max response,[3],2.18% (inactive)
O=C1C=C2C(=CCOC2O)O1 (stereo unspecified),outcome,[1],inactive
same,Potency,[3],8.91 µM (active)
C=C(C)c1ccccc1,outcome,[1],inactive
c1ccc2ncccc2c1,outcome,[1],inactive
CCOc1nc(NC)nc(NC(=O)NS(=O)(=O)c2ccccc2C(=O)OC)n1,outcome,[1],inactive
same,max response,[2],-10.6%
same,max response,[3],9.14% (inactive)
CCOP(=O)(SC(C)CC)SC(C)CC (stereo unspecified),outcome,[1],inactive
same,max response,[2],-3.17%
same,max response,[3],-14% (inactive)
C/C(=N\C(N)=O)N(C)Cc1ccc(Cl)nc1,outcome,[1],inactive
same,max response,[2],-9.48%
same,max response,[3],0.858% (inactive)
O=S1OC[C@@H]2[C@H](CO1)[C@@]1(Cl)C(Cl)=C(Cl)[C@]2(Cl)C1(Cl)Cl (stereo partly specified),max response,[2],9.73% and 12.8%
same,max response,[3],-26.6% (inactive) and -23.3% (inactive)
FC(F)(F)c1ccc(OCCCOc2c(Cl)cc(OCC=C(Cl)Cl)cc2Cl)nc1,outcome,[1],inactive
same,max response,[2],-14.8%
same,max response,[3],-6.52% (inactive)
CCOP(=S)(OCC)SCC(=O)NC(C)C,outcome,[1],inactive
same,max response,[2],-8.13%
same,max response,[3],-3.84% (inactive)
CCOC1Oc2ccc(OS(C)(=O)=O)cc2C1(C)C (stereo unspecified),outcome,[1],inactive
same,max response,[2],-7.46%
same,max response,[3],-23.7% (inactive)
CCOP(=O)(OCC)SCSCC,outcome,[1],inactive
same,max response,[2],-15.2%
same,max response,[3],-3.03% (inactive)
COCc1cnc(C2=NC(C)(C(C)C)C(=O)N2)c(C(=O)O)c1 (stereo unspecified),outcome,[1],inactive
same,max response,[2],-13.7%
same,max response,[3],-3.54% (inactive)
Cc1cc(Cl)ccc1OCC(=O)O,max response,[2],-3.03% and 10.9%
same,max response,[3],-1.7% (inactive) and -11.8% (inactive)
C/C=C(\C)C(=O)O[C@H]1C[C@@H](OC(C)=O)[C@@]2(C(=O)OC)CO[C@H]3[C@@H](O)[C@@](C)([C@]45O[C@@]4(C)[C@H]4C[C@@H]5O[C@@H]5OC=C[C@@]54O)[C@H]4[C@]1(CO[C@]4(O)C(=O)OC)[C@@H]32,outcome,[1],inactive
same,max response,[2],-5.84%
same,max response,[3],-0.199% (inactive)
COc1nc(C)nc(NC(=O)NS(=O)(=O)c2ccccc2CCC(F)(F)F)n1,max response,[2],-4.25%
same,max response,[3],0.421% (inactive)
CCOP(=S)(OCC)Oc1ncn(-c2ccccc2)n1,outcome,[1],inactive
same,max response,[2],-1.85%
same,max response,[3],-0.263% (inactive)
O=[As](O)(O)O,outcome,[1],inactive
same,max response,[2],-3.47%
same,max response,[3],-4.83% (inactive)
C=CC(=O)NCO,outcome,[1],inactive
same,max response,[2],-9.77% and -7.1%
same,max response,[3],-8.84% (inactive) and -5.85% (inactive)
CCOP(=O)(OCC)SCSC(C)(C)C,outcome,[1],inactive
same,max response,[2],-15.4%
same,max response,[3],-8.78% (inactive)
